The text below walks through data of PubChem BioAssay AID1851 (National Center for Advancing Translational Sciences (NCATS), 2009).

Each structure is given as a SMILES string. Out of some 16,000 compounds screened, about 5,100 (32%) were called active. Another 25% or so got no clear call; they are omitted. Some of the results follow. Unmarked numbers belong to inactive results. The call rests on the fitted dose curve; in most records, active means well fitted curve in the direction sought with a large enough effect; inconclusive means small, poorly fitted or top-dose-only effect, or effect the other way; inactive means no such curve, though single readings can be large or run the other way.
On the % scale 0 is the no-effect control and ±100 the full control effect.

Sequence of Cytochrome P450 3A4 (Homo sapiens) (P08684 whole entry, looked up): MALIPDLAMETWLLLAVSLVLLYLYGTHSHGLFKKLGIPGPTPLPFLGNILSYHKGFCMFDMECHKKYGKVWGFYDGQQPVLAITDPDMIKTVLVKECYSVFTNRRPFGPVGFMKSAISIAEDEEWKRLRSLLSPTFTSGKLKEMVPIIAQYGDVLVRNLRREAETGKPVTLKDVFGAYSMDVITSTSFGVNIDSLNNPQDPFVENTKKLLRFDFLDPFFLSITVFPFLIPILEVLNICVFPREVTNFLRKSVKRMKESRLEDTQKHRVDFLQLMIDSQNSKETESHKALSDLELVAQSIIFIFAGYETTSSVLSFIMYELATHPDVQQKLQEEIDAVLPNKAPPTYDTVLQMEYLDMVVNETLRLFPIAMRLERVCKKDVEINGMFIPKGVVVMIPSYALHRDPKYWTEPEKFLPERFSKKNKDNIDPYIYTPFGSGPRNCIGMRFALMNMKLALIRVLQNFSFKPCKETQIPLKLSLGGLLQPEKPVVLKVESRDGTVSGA

This assay addresses Cytochrome P450 3A4 (Homo sapiens) (UniProt P08684). As to the kind of experiment: Cytochrome panel assay with activity outcomes. The following applies: recombinant CYP, pro-luciferin dealkylation, luminescence, p450-cyp3a4; series mostly up to 57.1 µM; activity, negative = inhibition: at the top concentration.
Consider `O=C(O)c1nn(-c2ccccc2)ccc1=O`, for which the activity, negative = inhibition is -15.6% [at 11.4 µM].
As a reminder, the AC50 is the midpoint of the concentration-response curve, whichever way the signal moves. `C=CCn1c(SCC(=O)Nc2ncc(Cc3ccc(Br)cc3)s2)nnc1-c1ccncc1`: the AC50 is 1.41 µM (active).
For `O=C(NCCN1CCOCC1)c1ccc2ccccc2c1`, the “activity, negative = inhibition” value is -4.73%.
Take `Cc1ccc(CSc2nnc3c(n2)OC2(Nc4ccccc4-3)C(=O)Nc3ccc(F)cc32)cc1` (stereo not given): the activity, negative = inhibition was -12.4% [at 2.29 µM].
With `O=C(c1csnn1)N1CCC[C@@]2(CCN(Cc3nccs3)C2)C1`, the AC50 was 15.8 µM (active).
With `O=C(CCc1ccccc1)NCc1cccnc1`, the AC50 was 5.01 µM (active).
For `O=C(Nc1cccc(F)c1)N1CCCC2(CCNCC2)C1`, the AC50 is 15.8 µM (active).
Turning to `CN(C)C(=O)c1ccc(-c2cncnc2NC2CCNCC2)cc1`, the “activity, negative = inhibition” value was -16%.
Consider `O=c1oc2cc(Oc3ccc(C(F)(F)F)cc3[N+](=O)[O-])ccc2c2c1CCCC2`, for which the “activity, negative = inhibition” value is -23.2%.
For the compound `O=C(N/N=C\c1cccc(O)c1)c1ccncc1`, the activity, negative = inhibition was -5.33% [at 11.4 µM].
For `N#Cc1cccc(-c2ccc3ncnc(NCc4cccs4)c3c2)c1`, the AC50 was 3.16 µM (active).
Turning to `CN1C(=O)/C(=C\c2ccccc2)Sc2ccc(C(=O)N3CCN(c4ccccn4)CC3)cc21`, the AC50 is 14.1 µM (active).
In the case of `CC(C)Cn1c(=O)n(C)c(=O)c2[nH]cnc21`, the AC50 is 3.98 µM (active).
As to `COc1ccc(CNc2nc(-c3cccc(NS(C)(=O)=O)c3)nc3ccccc23)c(OC)c1`, the AC50 is 2.51 µM (active).
On to `Cn1c(N)nc2c(nc(OCc3ccccc3)n2[C@@H]2O[C@H](CO)[C@@H](O)[C@@H]2O)c1=O`, for which the activity, negative = inhibition is -4.84% [at 11.4 µM].
`c1ccc(NCCSc2nc3ccccc3s2)cc1`: the activity, negative = inhibition is -25.9% [at 11.4 µM].
For `O=[N+]([O-])c1ccc(C2CCCC/C2=N\OCc2cccc(F)c2)c([N+](=O)[O-])c1` (stereo not given), the AC50 was 14.1 µM (active).
Regarding `COc1ccc(-c2cc(C(=O)O)c3c(C)nn(-c4ccccn4)c3n2)cc1`, the “activity, negative = inhibition” value was -12.3%.
The same measure, in the same setting: under `C/C(=N/NS(=O)(=O)c1ccc(C)cc1)P(=O)(O)O` stands -8.75% [at 11.4 µM]; under `COc1ccc(C)cc1NC(=O)CCC(=O)Nc1nnc(C(F)(F)F)s1`, 1.53%.
In the case of `c1ccc(CSc2nnc(-c3sccc3-n3cccc3)o2)cc1`, the AC50 is 15.8 µM (active).
Same read-out and setting: under `COc1ccc(C2C(=O)N(CCc3ccccc3)CC(=O)N2C2CCCC2)cc1` (stereo not given) stands 6.31 µM (active).
For the compound `CCOC(=O)c1c(O)[nH]c(=O)c(CC)c1C`, the “activity, negative = inhibition” value is -7.96% [at 11.4 µM].
For the compound `COc1ccc(OC)c(/C=N/NC(=O)c2csc3ccccc23)c1`, the activity, negative = inhibition is 3.57% [at 2.29 µM].
Still for that read-out and setting: then `CC1(C)CCCN(C(=O)c2coc(=O)c(Br)c2)C1`, with -4.49%.
As for `CC(C)(C)c1c2c(c(C(C)(C)C)c3c1OCN(Cc1ccccc1)C3)OCN(Cc1ccccc1)C2`, the activity, negative = inhibition was 5.7% [at 11.4 µM].
With `COC(=O)[C@@H]1CC[C@H](C)[C@@H](c2ccc(C)cc2)N1C(=O)c1ccc(/C=N\OC[C@@H](C)[C@H](OCc2ccccc2)C(C)C)cc1`, the AC50 is 3.98 µM (active).
As to `Cc1ccc(-n2[nH]c(C)c(C=Nc3ccc4[nH]c(=O)[nH]c4c3)c2=O)cc1C`, the AC50 was 14.1 µM (active).
On the same count and under the same terms, under `COc1cccc(-c2cc(NCCc3c[nH]c4ccc(OC)cc34)ncn2)c1` stands 7.94 µM (active).
Still for that read-out and setting: under `Cc1cnc(CNc2ncnc3ccc(-c4ccccc4Cl)cc23)cn1` stands 2.51 µM (active).
For `CCOC(=O)c1ccc(NC(=O)COc2ccccc2OC)cc1`, the AC50 was 31.6 µM (active).
Regarding `COc1ccc(CNc2nc(-c3cccc(C#N)c3)nc3ccccc23)c(OC)c1`, the AC50 was 2.51 µM (active).
Take `COCCn1c(=O)c(-c2ccccc2)nc2cnc(Nc3ccccc3)nc21`: the AC50 was 12.6 µM (active).
For `COC(=O)c1cc(/C=C/c2ccccc2)on1`, the “activity, negative = inhibition” value is -3.05% [at 2.29 µM].
As for `CO[C@@H]1COC(=O)[C@H](C)NC(=O)C/C=C\[C@@H](C)[C@@H](NS(=O)(=O)c2ccc(C)cc2)COC(=O)C/C=C\[C@@H]1C`, the activity, negative = inhibition was 5.93% [at 11.4 µM].
Take `COc1ccc(-n2c(=O)c(-c3cccc(C#N)c3)nc3cnc(N4CCNCC4)nc32)cc1`: the “activity, negative = inhibition” value is -26.2%.
As to `COc1ccc(CNC(=O)c2cnc(C)cn2)cc1`, the AC50 was 2 µM (active).
As for `CC(=O)c1c(C)[nH]c(C(=O)COc2ccc(C#N)cc2)c1C`, the AC50 was 3.16 µM (active).
As for `COc1ccc(Oc2ncc3nc(-c4ccc(F)cc4)c(=O)n(Cc4cccs4)c3n2)cc1`, the AC50 is 15.8 µM (active).
Regarding `Cc1ccc(CC(=O)N2CCN(c3cccc(C(F)(F)F)c3)CC2)cc1`, the AC50 was 3.98 µM (active).
With `O=C(Cc1ccc(Br)cc1)OCC(=O)c1ccc2c(c1)OCCO2`, the activity, negative = inhibition is -3.84% [at 2.29 µM].
The same measure, in the same setting: then `CCCn1nc2cc(C(=O)NCc3ccc4c(c3)OCO4)ccc2c1OCC`, with 32.6% [at 2.29 µM].
In the case of `S=c1[nH]nc(C2CCCCC2)n1/N=C/c1cccs1`, the AC50 was 12.6 µM (active).
For `COc1ccc(NC(=O)N2CCCC2C(=O)Nc2ccccc2)cc1` (stereo not given), the “activity, negative = inhibition” value is -9.78%.
For `CCCCC(=O)NC(Nc1cc(C)ccn1)(C(=O)OCC)C(F)(F)F` (stereo not given), the AC50 was 7.08 µM (active).
As for `COCc1c(C(N)=O)nnn1-c1nonc1N`, the “activity, negative = inhibition” value is 3.21%.
Take `Cc1ccc(-c2csc(N/N=C/c3ccco3)n2)cc1`: the activity, negative = inhibition was -6.49% [at 2.29 µM].
For `O=C(O)CCCCCCCC(=O)O`, the “activity, negative = inhibition” value is 0.705%.
As for `COc1cc2c(cc1C(F)(F)F)N(C(=O)Nc1cc(F)cc(-c3cccnc3)c1)CC2`, the AC50 was 2.51 µM (active).
Turning to `COc1ccc(CNc2ncnc3ccc(-c4ccccc4CN(C)C)cc23)c(OC)c1`, the AC50 is 7.94 µM (active).
On the same count and under the same terms, under `COc1ccccc1-c1nnc(SCc2nc3ccccc3s2)n1C` stands 17.8 µM (active).
With `Nc1ccc(S(=O)(=O)NCCS(=O)(=O)O)cc1`, the activity, negative = inhibition was -0.993% [at 11.4 µM].
Same read-out and setting: then `O=C(CCN1CCCCC1)N1CCc2c([nH]c3ccccc23)[C@H]1c1cccnc1`, with -11.2% [at 11.4 µM]; and `CC1CCN(CC[C@H]2CCCN2S(=O)(=O)c2cccc(O)c2)CC1`, with -17.8%; and `CN(C)C(=O)c1ccc(-c2nc(N(C)Cc3ccco3)c3ccccc3n2)cc1`, with -29.3%.
The same measure, in the same setting: then `O=C(O)c1cc(-c2ccc3cc4c(cc3c2)OCO4)nc2ccccc12`, with -17.7% [at 11.4 µM].
As for `Cc1ccccc1-c1ccc2ncnc(N(C)C)c2c1`, the AC50 was 3.16 µM (active).
For `COc1cccc(C(=O)/C=C/c2ccc(SC)cc2)c1`, the AC50 is 3.98 µM (active).
Same read-out and setting: under `O=C(CCCNS(=O)(=O)c1cccc2nsnc12)NCCc1ccccc1` stands 7.08 µM (active).
With `C=CCSc1ccsc1C(=O)O`, the “activity, negative = inhibition” value is -6.67%.
With `COc1ccccc1S(=O)(=O)Nc1ccc(-c2nnc3n2CCCCC3)cc1`, the AC50 is 14.1 µM (active).
As for `Cc1nn(C)cc1C(=O)NNC(=S)Nc1ccccc1`, the activity, negative = inhibition was 3.36% [at 2.29 µM].
Same read-out and setting: then `Cc1noc(C)c1-c1nc(Nc2ccc(F)cc2)c2ccccc2n1`, with -19.8%.
As to `Cc1ccc(-c2ncccc2OC(=O)C23CC4CC(CC(C4)C2)C3)cc1`, the “activity, negative = inhibition” value is -12.5% [at 2.29 µM].
Regarding `COc1ccc2[nH]cc(CCNc3ncncc3-c3ccc(C(=O)N(C)C)cc3)c2c1`, the AC50 is 1 µM (active).
For the compound `CCOC(=O)c1cnc(-c2ccccc2)nc1Oc1ccc(Cl)cc1`, the “activity, negative = inhibition” value is 0.243%.
Consider `O=c1cc(-c2ccccc2)[nH]n1-c1ccc([N+](=O)[O-])cc1`, for which the AC50 is 14.1 µM (active).
On to `Cc1ccc(S(=O)(=O)Nc2nc(C)c(NC(=O)Nc3ccc(Cl)cc3Cl)s2)cc1`, for which the AC50 was 15.8 µM (active).
For the compound `N[C@@H](C(=O)O)c1ccc(C(=O)O)c(O)c1`, the “activity, negative = inhibition” value is -10.3%.
Same read-out and setting: then `CC1=CC=CN2CC(O)CN=C12` (stereo not given), with -1.24%; and `CO[C@@H]1COC(=O)C/C=C\[C@H](C)COC(=O)[C@H](C)NC(=O)C/C=C\[C@H]1C`, with -19.1% [at 11.4 µM]; and `CC(C)(C)c1onc(OCP(=O)(O)O)c1C[C@@H](N)C(=O)O`, with -6.88%.
On to `CCOC(=O)c1cc2c(ccn2C)n1CC(=O)N1CCCC(C)C1` (stereo not given), for which the AC50 is 14.1 µM (active).
For `O=C(N/N=C\c1cn(-c2ccccc2)nc1-c1ccccc1)c1ccc(Br)o1`, the AC50 was 3.98 µM (active).
As for `CCOC(=O)c1[nH]c2ccc(OC)cc2c1NC(=O)c1ccc2c(c1)OCO2`, the AC50 was 1.41 µM (active).
Regarding `Cc1ccc(Cl)cc1-n1c(=O)cc(N2CC(C)OC(C)C2)[nH]c1=O` (stereo not given), the “activity, negative = inhibition” value is -17%.
`COc1cccc(N2CCN(C(=O)Nc3ccc4c(c3)NC(=O)CO4)CC2)c1`: the “activity, negative = inhibition” value is -22.6%.
`c1ccc2c(c1)C(=Nc1ccc(N=C3c4ccccc4-c4ccccc43)cc1)c1ccccc1-2`: the activity, negative = inhibition is -5.03% [at 11.4 µM].
As for `O=C(O)c1cccc(CN2CCCCC2)c1`, the activity, negative = inhibition is -0.758% [at 11.4 µM].
`Cc1cccc(CSc2cccc3cccnc23)c1`: the “activity, negative = inhibition” value is -26.5%.
With `O=C(Nc1ccc2c(c1)Cc1ccccc1-2)[C@@H]1[C@H](C(=O)O)[C@]2(Cl)C(Cl)=C(Cl)[C@@]1(Cl)C2(Cl)Cl`, the “activity, negative = inhibition” value was -22% [at 11.4 µM].
With `COc1cccc([C@@H]2Oc3ccc(OC)cc3/C(=N/O[C@@H](C)CN3CCCCc4nc(C)c(C)cc43)[C@@H]2O)c1`, the AC50 is 3.98 µM (active).
As for `O=C(O)/C(=C\c1ccccc1)c1ccccc1`, the activity, negative = inhibition is -6.04% [at 11.4 µM].
`CN(/C=C/C(=O)C(F)(F)F)Cc1ccccc1`: the “activity, negative = inhibition” value is 7.08%.
On to `O=C(O)CCC(=O)c1ccc2ccc3cccc4ccc1c2c34`, for which the activity, negative = inhibition is -10.9% [at 11.4 µM].
`COc1ccc(Cc2ccccc2C(=O)O)c2ccccc12`: the activity, negative = inhibition is -12.8% [at 11.4 µM].
Regarding `Clc1ccc(N2CCCCCC2)nn1`, the “activity, negative = inhibition” value is -15.4%.
With `Cc1ccc2[nH]c(=O)c(NC(N)=S)nc2c1`, the “activity, negative = inhibition” value was -26.7%.
On the same count and under the same terms, under `Cc1ccc(/C=C/C(=O)N2CC(C)CC(C)C2)o1` (stereo not given) stands 9.56%.
For the compound `COc1cccc(Cn2c(=O)c(-c3cccs3)nc3cnc(N4CCN(C)CC4)nc32)c1`, the AC50 is 12.6 µM (active).
The same measure, in the same setting: then `Cc1ccc(S(=O)(=O)/N=C(/Nc2c(C)n(C)n(-c3ccccc3)c2=O)c2ccc(Cl)cc2)cc1`, with 3.16 µM (active); and `Cc1cccc(NC(=O)Cn2c(=O)n3nc(CCn4nc(C)cc4C)nc3c3ccccc32)c1`, with 5.01 µM (active).
Take `CCOC(=O)/C(=C/Nc1ccccc1)[N+](=O)[O-]`: the “activity, negative = inhibition” value was -3.29%.
Take `CCCCCCOC(=O)C(C#N)c1nc2ccccc2nc1N1CCN(CC)CC1` (stereo not given): the AC50 is 28.2 µM (active).
Turning to `O=c1[nH]c(=S)[nH]nc1Cc1ccccc1`, the “activity, negative = inhibition” value was 25.9%.
